Data published in PubChem BioAssay (EPA / NIEHS).
Records with an inconclusive call do not appear. Calls of active or inactive are those of the source. Rule for the calls, unless noted: active = hit-call score of the fitted dose curve at least 0.9, where 1 is the maximum; inconclusive = response in the unintended direction; inactive = score below 0.9.

How the values were obtained:
[1] = BSK_3C_VCAM1: BioMAP Diversity Plus: 3C Assay for Vascular cell adhesion molecule 1 (VCAM1) Biomarker Activity (AID 2282999; active = hit-call score of the fitted dose curve at least 0.9, where 1 is the maximum; inactive = score below 0.9); conditions: BioMAP 3C HUVEC, VCAM1 ELISA, cytokine-stimulated; actives raise or lower the signal
Summary of the method: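 Activity fitted in both directions relative to DMSO, with ELISA measurement of the surface marker on primary HUVEC (3C) at 24 h post-treatment; parallel SRB staining (0.1% SRB, TCA-fixed, 560 nm) flagged overt cytotoxicity.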

[2] = BSK_4H_Eotaxin3: BioMAP Diversity Plus: 4H Assay for Eotaxin 3 Biomarker Activity (AID 2283000; active = hit-call score of the fitted dose curve at least 0.9, where 1 is the maximum; inactive = score below 0.9); conditions: primary human endothelial cells (HUVEC); actives raise or lower the signal
Summary of the method: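 Chemicals were added to human umbilical vein endothelium cultures, and Eotaxin-3 was quantified by ELISA at 24 h. Values were derived by bidirectional fitting with DMSO serving as negative control and activity baseline.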

[3] = read-out: Intercellular Adhesion Molecule 1 (ICAM1), ICAM1 (gene 3383); test: BSK_3C_ICAM1: BioMAP Diversity Plus: 3C Assay for Intercellular Adhesion Molecule 1 (ICAM1) Biomarker Activity (AID 2283003; active = hit-call score of the fitted dose curve at least 0.9, where 1 is the maximum; inactive = score below 0.9); conditions: primary human endothelial cells (HUVEC); actives raise or lower the signal
Summary of the method: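 Using DMSO as baseline, bidirectional curve fitting was applied to ICAM-1 ELISA signals from HUVEC in the 3C system, measured 24 h after compound addition.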

[4] = BSK_3C_Proliferation: Cell Proliferation Assessment in the BioMAP Diversity Plus: 3C Assay (AID 2283006; active = hit-call score of the fitted dose curve at least 0.9, where 1 is the maximum; inactive = score below 0.9;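 note: potency may reflect either rise or fall in cell number versus DMSO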); conditions: primary human endothelial cells (HUVEC)
Summary of the method: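 Measured here: sulforhodamine B (0.1%) staining of TCA-fixed sub-confluent umbilical vein endothelial cultures 48 h post-dosing, absorbance 560 nm. DMSO served as negative control and baseline; both signal gain and loss were modelled.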

[5] = target: Peroxisome proliferator-activated receptor gamma (Homo sapiens) (UniProt P37231); test: ATG_PPARg_TRANS: Attagene TRANS-FACTORIAL HepG2 Assay for human Peroxisome Proliferator-activated Receptor-gamma (PPARg) (AID 2283007)
Peroxisome proliferator-activated receptor gamma (Homo sapiens), sequence (P37231 whole entry, looked up, the tested form may be a part): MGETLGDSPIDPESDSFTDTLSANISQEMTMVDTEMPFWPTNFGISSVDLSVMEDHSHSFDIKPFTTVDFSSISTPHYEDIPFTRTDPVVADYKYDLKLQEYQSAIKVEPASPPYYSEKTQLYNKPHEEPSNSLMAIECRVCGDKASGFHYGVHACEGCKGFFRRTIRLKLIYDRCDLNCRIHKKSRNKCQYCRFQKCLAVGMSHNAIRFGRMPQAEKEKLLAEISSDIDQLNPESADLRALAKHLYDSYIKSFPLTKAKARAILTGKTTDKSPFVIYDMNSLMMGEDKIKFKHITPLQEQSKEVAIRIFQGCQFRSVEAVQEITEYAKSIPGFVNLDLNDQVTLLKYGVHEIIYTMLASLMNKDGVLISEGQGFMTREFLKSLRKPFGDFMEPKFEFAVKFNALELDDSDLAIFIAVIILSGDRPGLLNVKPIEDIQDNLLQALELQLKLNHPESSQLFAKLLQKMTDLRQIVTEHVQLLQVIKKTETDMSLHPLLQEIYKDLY
Summary of the method: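 Transient transfection of HepG2 with GAL4-UAS-driven reporter units; chemical dosing 24 h; total RNA → oligo(dT) RT → PCR with reporter primers → 6-FAM primer extension → HpaI digest 2 h 37 C → capillary electrophoresis. Positive direction vs DMSO.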

[6] = target: human Retinoic Acid Receptor gamma (RARg), RARG (gene 5916) (UniProt P13631); test: ATG_RARg_TRANS: Attagene TRANS-FACTORIAL HepG2 Assay for human Retinoic Acid Receptor gamma (RARg) (AID 2283009)
human Retinoic Acid Receptor gamma (RARg), RARG (gene 5916), sequence (P13631 whole entry, looked up, the tested form may be a part): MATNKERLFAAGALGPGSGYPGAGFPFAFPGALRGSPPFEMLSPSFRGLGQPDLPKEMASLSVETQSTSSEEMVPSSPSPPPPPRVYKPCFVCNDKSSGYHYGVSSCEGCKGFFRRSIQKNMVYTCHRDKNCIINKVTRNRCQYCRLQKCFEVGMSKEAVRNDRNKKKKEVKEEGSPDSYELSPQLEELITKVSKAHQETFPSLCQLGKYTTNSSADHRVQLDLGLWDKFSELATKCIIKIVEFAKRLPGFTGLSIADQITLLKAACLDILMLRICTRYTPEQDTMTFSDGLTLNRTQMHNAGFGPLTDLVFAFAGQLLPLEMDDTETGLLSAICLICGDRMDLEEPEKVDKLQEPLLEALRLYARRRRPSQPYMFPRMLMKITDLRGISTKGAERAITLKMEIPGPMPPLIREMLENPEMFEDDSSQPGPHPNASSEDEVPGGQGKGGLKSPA
Summary of the method: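 Gain-of-signal relative to DMSO is reported from fluorescent capillary electrophoresis of RT-PCR reporter products. These came from HepG2 cells expressing transfected RARg-GAL4 chimeras with UAS reporters, harvested 24 h after dosing.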

[7] = target: Retinoic acid receptor RXR-alpha (Homo sapiens) (UniProt P19793); test: ATG_RXRa_TRANS: Attagene TRANS-FACTORIAL HepG2 Assay for human Retinoid X Receptor alpha (RXRa) (AID 2283012)
Retinoic acid receptor RXR-alpha (Homo sapiens), sequence (P19793 whole entry, looked up, the tested form may be a part): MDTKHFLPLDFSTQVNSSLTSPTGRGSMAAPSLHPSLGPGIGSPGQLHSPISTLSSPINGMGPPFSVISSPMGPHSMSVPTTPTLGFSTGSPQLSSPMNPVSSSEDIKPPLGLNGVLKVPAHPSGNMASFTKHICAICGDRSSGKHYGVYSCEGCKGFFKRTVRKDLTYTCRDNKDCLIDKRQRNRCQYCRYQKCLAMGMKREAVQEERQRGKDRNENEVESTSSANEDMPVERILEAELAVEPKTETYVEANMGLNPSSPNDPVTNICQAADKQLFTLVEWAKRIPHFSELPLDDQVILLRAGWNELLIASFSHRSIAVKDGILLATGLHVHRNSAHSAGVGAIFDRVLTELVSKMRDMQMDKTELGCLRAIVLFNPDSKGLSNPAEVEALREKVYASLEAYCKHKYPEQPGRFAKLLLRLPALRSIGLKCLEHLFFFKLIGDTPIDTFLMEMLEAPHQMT
Summary of the method: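 Chimeric NR-GAL4 trans-activation in HepG2, 24 h treatment; reporter transcripts quantified by fluorescence on capillary electrophoresis, analysed for upward change from DMSO.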

[8] = read-out: E-selectin (Homo sapiens) (UniProt P16581); test: BSK_3C_Eselectin: BioMAP Diversity Plus: 3C Assay for Eselectin Biomarker Activity (AID 2283015; active = hit-call score of the fitted dose curve at least 0.9, where 1 is the maximum; inactive = score below 0.9;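 note: cell surface E-selectin protein quantified by ELISA 24 h after dosing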); conditions: primary human endothelial cells (HUVEC); actives raise or lower the signal
Summary of the method: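 ELISA read-out of E-selectin on endothelial monolayers after 24 h chemical treatment. Human umbilical vein primary cells served as the system, with DMSO defining baseline activity for bidirectional fitting.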

[9] = read-out: Interleukin-1 alpha (IL1a), IL1A (gene 3552); test: BSK_BE3C_IL1a: BioMAP Diversity Plus: BE3C Assay for Interleukin-1 alpha (IL1a) Biomarker Activity (AID 2283016; active = hit-call score of the fitted dose curve at least 0.9, where 1 is the maximum; inactive = score below 0.9); conditions: primary human bronchial epithelial cells; actives raise or lower the signal
Summary of the method: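 Measured in human lung primary bronchial epithelial cells: IL-1a by ELISA at 24 h after dosing, with bidirectional fitting against DMSO.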

[10] = read-out: Monocyte Chemoattractant Protein-1 (MCP1), CCL2 (gene 6347); test: BSK_3C_MCP1: BioMAP Diversity Plus: 3C Assay for Monocyte Chemoattractant Protein-1 (MCP1) Biomarker Activity (AID 2283017; active = hit-call score of the fitted dose curve at least 0.9, where 1 is the maximum; inactive = score below 0.9); conditions: primary human endothelial cells (HUVEC); actives raise or lower the signal
Summary of the method: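 ELISA read-out of MCP-1 from human umbilical vein endothelial cell cultures harvested 24 h post-dosing. Gain or loss of signal was fitted relative to DMSO.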

[11] = read-out: Monocyte Chemoattractant Protein-1 (MCP1), CCL2 (gene 6347); test: BSK_4H_MCP1: BioMAP Diversity Plus: 4H Assay for Monocyte Chemoattractant Protein-1 (MCP1) Biomarker Activity (AID 2283018; active = hit-call score of the fitted dose curve at least 0.9, where 1 is the maximum; inactive = score below 0.9); conditions: primary human endothelial cells (HUVEC); actives raise or lower the signal
Summary of the method: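 Primary human umbilical vein endothelium is exposed to chemical for 24 h before MCP-1 is assayed by ELISA. Concentration-response fitted bidirectionally relative to DMSO.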

[12] = target: Nuclear receptor subfamily 1 group I member 2 (Homo sapiens) (UniProt O75469); test: ATG_PXR_TRANS: Attagene TRANS-FACTORIAL HepG2 Assay for human Pregnane X Receptor (PXR) (AID 2283008)
Nuclear receptor subfamily 1 group I member 2 (Homo sapiens), sequence (O75469 whole entry, looked up, the tested form may be a part): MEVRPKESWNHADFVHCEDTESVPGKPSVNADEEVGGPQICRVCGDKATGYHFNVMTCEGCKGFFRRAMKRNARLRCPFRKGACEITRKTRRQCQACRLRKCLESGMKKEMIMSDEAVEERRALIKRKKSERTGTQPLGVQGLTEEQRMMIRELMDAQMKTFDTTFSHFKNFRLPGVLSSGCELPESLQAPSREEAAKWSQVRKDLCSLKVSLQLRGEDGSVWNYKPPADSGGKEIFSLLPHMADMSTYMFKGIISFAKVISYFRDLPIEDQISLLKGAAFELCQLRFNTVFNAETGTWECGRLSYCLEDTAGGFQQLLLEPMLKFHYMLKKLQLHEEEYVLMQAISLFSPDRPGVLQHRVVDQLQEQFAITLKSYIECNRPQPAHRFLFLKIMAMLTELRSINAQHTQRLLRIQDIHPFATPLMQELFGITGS
Summary of the method: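 Transient HepG2 transfectants carrying multiplexed reporter transcription units; PXR activity read through a Gal4 chimera. 24 h exposure. RT-PCR/CE fluorescence; upward curve fit referenced to DMSO.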

[13] = target: human RAR-related Orphan Receptor beta (RORb), RORB (gene 6096) (UniProt Q92753); test: ATG_RORb_TRANS: Attagene TRANS-FACTORIAL HepG2 Assay for human RAR-related Orphan Receptor beta (RORb) (AID 2283010)
human RAR-related Orphan Receptor beta (RORb), RORB (gene 6096), sequence (Q92753 whole entry, looked up, the tested form may be a part): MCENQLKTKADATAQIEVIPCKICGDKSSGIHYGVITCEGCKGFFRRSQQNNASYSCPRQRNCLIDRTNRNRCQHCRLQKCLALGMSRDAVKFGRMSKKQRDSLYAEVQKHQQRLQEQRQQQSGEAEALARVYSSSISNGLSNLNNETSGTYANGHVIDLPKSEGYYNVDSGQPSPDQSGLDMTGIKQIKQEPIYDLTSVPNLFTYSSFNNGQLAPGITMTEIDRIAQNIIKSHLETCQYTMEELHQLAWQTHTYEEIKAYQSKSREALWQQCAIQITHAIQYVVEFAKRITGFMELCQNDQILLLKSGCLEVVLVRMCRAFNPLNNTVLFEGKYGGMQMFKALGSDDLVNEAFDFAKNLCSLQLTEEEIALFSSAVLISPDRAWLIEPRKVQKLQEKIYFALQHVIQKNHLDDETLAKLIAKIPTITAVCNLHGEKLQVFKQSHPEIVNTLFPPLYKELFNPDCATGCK
Summary of the method: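 Multiplexed transcription-factor reporter assay: HepG2 cells transiently carrying NR-Gal4/GAL4-UAS constructs, 24 h treatment, mRNA quantified by RT-PCR plus capillary electrophoresis fluorescence; activity scored as induction over DMSO.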

[14] = target: human Peroxisome Proliferator-activated Receptor alpha (PPARa), PPARA (gene 5465) (UniProt Q07869); test: ATG_PPARa_TRANS: Attagene TRANS-FACTORIAL HepG2 Assay for human Peroxisome Proliferator-activated Receptor alpha (PPARa) (AID 2283001);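 for AC50: potency for gain of reporter signal over DMSO so agonist or activator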
human Peroxisome Proliferator-activated Receptor alpha (PPARa), PPARA (gene 5465), sequence (Q07869 whole entry, looked up, the tested form may be a part): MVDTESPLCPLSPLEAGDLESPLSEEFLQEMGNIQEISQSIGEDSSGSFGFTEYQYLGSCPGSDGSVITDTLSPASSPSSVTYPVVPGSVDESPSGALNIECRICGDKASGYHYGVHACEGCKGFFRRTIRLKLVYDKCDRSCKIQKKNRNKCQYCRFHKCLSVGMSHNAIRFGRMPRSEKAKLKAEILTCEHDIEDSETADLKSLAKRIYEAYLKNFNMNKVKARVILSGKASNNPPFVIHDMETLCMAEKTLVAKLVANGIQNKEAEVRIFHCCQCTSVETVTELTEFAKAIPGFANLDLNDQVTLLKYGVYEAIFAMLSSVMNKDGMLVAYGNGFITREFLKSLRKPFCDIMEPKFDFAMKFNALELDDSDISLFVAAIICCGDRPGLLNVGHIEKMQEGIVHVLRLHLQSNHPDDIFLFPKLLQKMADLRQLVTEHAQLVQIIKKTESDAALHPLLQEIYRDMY
Summary of the method: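 Transfected HepG2 cells treated with test chemical for 24 h. RNA isolated, reverse-transcribed with oligo(dT), PCR-amplified, FAM-labelled and HpaI-digested. Fragments sized by capillary electrophoresis; gain-of-signal fit relative to DMSO.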

[15] = target: human Retinoid X Receptor beta (RXRb), RXRB (gene 6257) (UniProt P28702); test: ATG_RXRb_TRANS: Attagene TRANS-FACTORIAL HepG2 Assay for human Retinoid X Receptor beta (RXRb) (AID 2283013)
human Retinoid X Receptor beta (RXRb), RXRB (gene 6257), sequence (P28702 whole entry, looked up, the tested form may be a part): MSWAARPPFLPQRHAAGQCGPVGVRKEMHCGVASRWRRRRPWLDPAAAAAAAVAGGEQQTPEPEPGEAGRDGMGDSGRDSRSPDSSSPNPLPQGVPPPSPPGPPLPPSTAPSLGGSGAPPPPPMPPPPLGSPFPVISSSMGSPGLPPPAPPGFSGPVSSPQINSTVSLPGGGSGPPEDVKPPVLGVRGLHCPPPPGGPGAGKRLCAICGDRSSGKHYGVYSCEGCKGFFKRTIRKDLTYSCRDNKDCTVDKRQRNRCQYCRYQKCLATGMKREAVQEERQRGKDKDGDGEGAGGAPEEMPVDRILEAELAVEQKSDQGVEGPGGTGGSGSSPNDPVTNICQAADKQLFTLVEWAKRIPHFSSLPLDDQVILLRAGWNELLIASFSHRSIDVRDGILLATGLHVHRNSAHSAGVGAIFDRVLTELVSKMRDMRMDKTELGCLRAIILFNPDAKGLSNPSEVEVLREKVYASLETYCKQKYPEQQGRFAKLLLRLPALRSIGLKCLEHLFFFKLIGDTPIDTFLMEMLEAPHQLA
Summary of the method: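 After a 24 h incubation with test chemical, transfected HepG2 cells carrying NR-Gal4 fusions and GAL4-UAS reporter transcription units yield RNA whose reporter cDNA is FAM-labelled, HpaI-cut and sized by capillary electrophoresis; increases over DMSO are scored.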

[16] = target: human Peroxisome Proliferator-activated Receptor delta (PPARd), PPARD (gene 5467) (UniProt Q03181); test: ATG_PPARd_TRANS: Attagene TRANS-FACTORIAL HepG2 Assay for human Peroxisome Proliferator-activated Receptor delta (PPARd) (AID 2283002)
human Peroxisome Proliferator-activated Receptor delta (PPARd), PPARD (gene 5467), sequence (Q03181 whole entry, looked up): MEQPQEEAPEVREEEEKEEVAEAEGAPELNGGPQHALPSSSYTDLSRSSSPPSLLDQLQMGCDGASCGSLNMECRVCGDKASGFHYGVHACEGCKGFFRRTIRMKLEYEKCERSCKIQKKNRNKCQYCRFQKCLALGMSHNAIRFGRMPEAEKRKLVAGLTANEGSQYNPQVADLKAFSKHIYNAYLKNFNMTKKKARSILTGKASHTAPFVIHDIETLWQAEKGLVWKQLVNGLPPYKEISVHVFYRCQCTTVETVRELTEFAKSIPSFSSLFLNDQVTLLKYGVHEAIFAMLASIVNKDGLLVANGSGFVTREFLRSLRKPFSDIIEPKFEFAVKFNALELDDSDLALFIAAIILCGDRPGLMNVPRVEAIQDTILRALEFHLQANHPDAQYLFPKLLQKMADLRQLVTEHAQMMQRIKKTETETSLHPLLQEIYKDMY
Summary of the method: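 Cell-based TRANS reporter: HepG2, transient MRTU transfection, 24 h exposure. Readout = reporter mRNA (RT-PCR/CE, 6-FAM). Gain-of-signal fit vs DMSO control.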

[17] = target: human Thyroid Receptor alpha (THRa1), THRA (gene 7067) (UniProt P10827); test: ATG_THRa1_TRANS: Attagene TRANS-FACTORIAL HepG2 Assay for human Thyroid Receptor alpha (THRa1) (AID 2283014)
human Thyroid Receptor alpha (THRa1), THRA (gene 7067), sequence (P10827 whole entry, looked up, the tested form may be a part): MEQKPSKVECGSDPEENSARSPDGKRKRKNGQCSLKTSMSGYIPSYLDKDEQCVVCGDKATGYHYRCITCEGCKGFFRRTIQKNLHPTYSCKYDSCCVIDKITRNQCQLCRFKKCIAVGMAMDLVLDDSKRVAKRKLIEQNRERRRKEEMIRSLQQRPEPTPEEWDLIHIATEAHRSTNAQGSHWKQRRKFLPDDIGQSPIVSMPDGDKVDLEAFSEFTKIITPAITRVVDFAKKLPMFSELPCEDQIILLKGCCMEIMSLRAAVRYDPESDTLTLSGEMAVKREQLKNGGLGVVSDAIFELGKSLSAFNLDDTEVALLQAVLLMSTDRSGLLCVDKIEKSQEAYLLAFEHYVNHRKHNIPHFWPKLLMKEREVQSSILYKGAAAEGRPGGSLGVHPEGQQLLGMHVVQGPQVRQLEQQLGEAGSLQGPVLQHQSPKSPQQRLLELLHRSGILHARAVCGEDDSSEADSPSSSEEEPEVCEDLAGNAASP
Summary of the method: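 Reporter transcript induction, read by capillary electrophoresis of 6-FAM-labelled RT-PCR products, reflects activity of a transfected THRa1-Gal4 fusion in HepG2 liver cells. Cells were dosed for 24 h; activity was fitted in the positive direction against DMSO.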

Measured: AC50

E-selectin (Homo sapiens), sequence (P16581 whole entry, looked up): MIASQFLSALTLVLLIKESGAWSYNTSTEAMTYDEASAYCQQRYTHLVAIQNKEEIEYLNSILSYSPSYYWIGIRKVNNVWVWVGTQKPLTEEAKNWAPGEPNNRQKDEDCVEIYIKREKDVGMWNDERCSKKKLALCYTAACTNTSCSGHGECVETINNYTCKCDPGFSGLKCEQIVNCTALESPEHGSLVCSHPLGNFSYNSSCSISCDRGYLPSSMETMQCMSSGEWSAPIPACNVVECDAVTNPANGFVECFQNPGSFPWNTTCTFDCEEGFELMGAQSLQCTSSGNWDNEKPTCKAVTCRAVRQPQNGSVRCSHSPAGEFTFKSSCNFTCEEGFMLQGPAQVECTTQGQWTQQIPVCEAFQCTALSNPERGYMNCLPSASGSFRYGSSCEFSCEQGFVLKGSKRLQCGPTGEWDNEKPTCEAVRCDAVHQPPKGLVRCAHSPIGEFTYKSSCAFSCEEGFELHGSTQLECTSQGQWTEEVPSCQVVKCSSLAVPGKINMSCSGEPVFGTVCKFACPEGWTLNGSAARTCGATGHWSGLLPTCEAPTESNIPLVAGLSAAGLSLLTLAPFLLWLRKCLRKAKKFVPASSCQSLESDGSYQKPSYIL

Cn1sc(Cl)cc1=O
active: [1] 36.1 µM | [2] 28.2 µM | [4] 13.7 µM
inactive: [3] | [5] | [6] | [7] | [8] | [9] | [10] | [11]

CCC[CH2][Sn]([CH2]CCC)([CH2]CCC)[O]C(=O)c1ccccc1
inactive: [14]
active: [5] 0.0116 µM | [12] 0.344 µM | [7] 0.00575 µM | [15] 0.105 µM

ClCc1ccccn1
inactive: [14] | [16] | [5] | [12] | [13] | [7] | [17]

N#CCCO
inactive: [14] | [6] | [13] | [7] | [17]

C[C@@H](Oc1ccc(Cl)cc1Cl)C(=O)O
inactive: [14] | [6] | [15] | [17]

COP(=O)(OC)O/C(=C\Cl)c1cc(Cl)c(Cl)cc1Cl
active: [14] 64.8 µM | [5] 10.8 µM | [12] 0.862 µM | [15] 25.7 µM
inactive: [16] | [7] | [17]
